# FLuc counter – firefly luciferase modulation, counter-screen for miR-21 project; AID 588342; Potency, µM (series often up to 57.5 µM), without a hit: at the top dose activity change, negative = inhibition, hits mostly inhibitors; 6.9% of 360,000 active; purified FLuc, Km substrates, luminescence inhibition; P08659;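 further: plate controls were vehicle for no effect and reference inhibitor for full effect; nearly all actives have a fitted effect of over 55% in size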
# Target sequence (P08659 whole entry, looked up): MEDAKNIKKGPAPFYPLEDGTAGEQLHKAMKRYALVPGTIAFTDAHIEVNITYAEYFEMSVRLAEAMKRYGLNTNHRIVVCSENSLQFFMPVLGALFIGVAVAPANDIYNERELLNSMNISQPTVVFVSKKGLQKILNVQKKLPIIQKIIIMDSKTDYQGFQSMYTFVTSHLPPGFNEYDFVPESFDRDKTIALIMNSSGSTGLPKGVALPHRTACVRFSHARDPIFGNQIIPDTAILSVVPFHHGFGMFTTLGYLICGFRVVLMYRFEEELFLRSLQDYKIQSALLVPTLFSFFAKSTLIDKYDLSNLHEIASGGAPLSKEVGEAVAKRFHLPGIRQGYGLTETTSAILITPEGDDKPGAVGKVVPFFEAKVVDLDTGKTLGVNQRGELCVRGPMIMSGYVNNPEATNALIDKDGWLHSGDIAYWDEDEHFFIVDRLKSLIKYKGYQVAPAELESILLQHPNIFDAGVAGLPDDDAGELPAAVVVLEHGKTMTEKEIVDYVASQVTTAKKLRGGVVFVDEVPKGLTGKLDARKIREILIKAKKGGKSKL
#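 Biochemical qHTS of compounds, final roughly 60 µM downward over six points, against 10 nM purified firefly luciferase using Km concentrations of substrates (10 uM D-luciferin, 10 uM ATP) in Tris acetate pH 7.5 buffer; luminescence output.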
# ELG1 genotoxic – genotoxicity induction in ELG1-luciferase HEK293T cells; HEK293T ELG1-luciferase reporter, luminescence, 16 h; Potency, µM (doses to about 46 µM), inactives show at the top dose activity change, positive = activation, most hits filed as activators; 1.3% of 330,000 active; further: % of control where 0% means no effect; nearly all actives have a fitted effect of over 60% in size
#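 Quantitative HTS format in 1536-well plates. HEK293T ELG1-luciferase reporter cells receive test compound and are incubated 16 hr at 37 °C, 5% CO2; ONE-Glo added, 30 min room temperature, then luminescence read.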
# Rab9 promoter act – activators of Rab9 promoter; Huh7 Rab9 promoter-luciferase reporter, luminescence, 24 h; Potency, µM (titrated, usually from 9.22 µM), inactives show top-dose activation, negative = inhibition, actives largely listed as activators; 2.8% of 320,000 active; further: % of control where 0% means no effect; nearly all actives have a fitted effect of over 60% in size
#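 Huh7 cells stably carrying Rab9 promoter–luciferase reporter, plated 1500 cells/well, compound added after 2 h and incubated 24 h at 37 °C; luciferase luminescence then read after 10 min with detection reagent.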
# NPC1 prom act – activators of NPC1 promoter; 2.4% of 320,000 active; Huh7 NPC1 promoter luciferase reporter, 24 h; Potency, µM (doses to about 9.22 µM), inactives show top-dose activation, usual class: activators; AID 485313; further: % of control where 0% means no effect; nearly all actives have a fitted effect of over 60% in size
#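 Luminescence from an NPC1 promoter-driven luciferase reporter in stably transfected Huh7 cells was measured after 24 h compound treatment at 37 °C, followed by 10 min ambient incubation with luciferase detection reagent.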
# ELG1 repair inh – ELG1-dependent DNA repair inhibition; HEK293T ELG1-luciferase reporter, luminescence, 16 h; DNA damage induced by 5-fluorouridine; Potency, µM (series often up to 46.1 µM), for the others: top-dose activity change, negative = inhibition, actives largely listed as inhibitors; 2.3% of 330,000 active; further: on the % scale 0 is the no-effect control and ±100 the full control effect; nearly all actives have a fitted effect of over 55% in size
#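 Cells (2,000 per well) received 5-fluorouridine plus test compound or DMSO and were incubated 16 hr at 37 °C, 5% CO2. Luciferase activity was read by luminescence 30 min after ONE-Glo addition; signal suppression marked inhibition of damage-induced ELG1 function.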
# SMN2 splice up – enhancers of SMN2 splice variant expression; 2.8% of 210,000 active; Potency, µM (titrated, usually from 46.1 µM), for the others: at the highest dose activity change, positive = activation, usual class: activators; HEK293 SMN2-luciferase splicing reporter, luminescence, 30-36 h; further: % of control where 0% means no effect; nearly all actives have a fitted effect of over 55% in size
#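 HEK293 cells carry an SMN2 minigene-luciferase reporter in which exon 7 inclusion puts luciferase in frame. Cells were seeded at 2000 cells/well, attached for 10-12 hours, then exposed to compounds for 30-36 hours at 37C before ONE-Glo luminescence.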
# * = called active by the depositor; ? = inconclusive; . = not tested or not shown. An excerpt weighted towards active compounds, which were near 9.2% of everything screened. The call rests on the fitted dose curve; in most records, active means well fitted curve in the direction sought with a large enough effect; inconclusive means small, poorly fitted or top-dose-only effect, or another doubt; inactive means no such curve, though single readings can be large; an effect the other way counts as inactive or inconclusive. Potency means the concentration at half of the fitted maximal effect.
SMILES,FLuc counter,ELG1 genotoxic,Rab9 promoter act,NPC1 prom act,ELG1 repair inh,SMN2 splice up
O=C(Nc1ccc(Cl)cc1)c1ccc2ncsc2c1,12µM*,?,3.55µM*,2.82µM*,?,.
COc1cccc(-c2csc(-c3c(N)c(C(=O)c4ccccc4)n4ccccc34)n2)c1,0.0%,.,.,.,.,-0.3%
CCCNC(=O)c1cccc(Br)c1,4.3%,-7.9%,-3.7%,-1.0%,0.1%,16.4%
Oc1ccc(COCc2ccc(F)cc2)c2cccnc12,?,.,-16.1%,-27.4%,.,.
O=C(COC(=O)c1ccccc1Br)NCCc1ccc(F)cc1,-13.2%,0.9%,2.1%,-2.6%,?,2.0%
CCOC(=O)C1=C(C)NC(C)=C(C(=O)OCC)C1C(=O)OCC(=O)c1ccc2c(c1)OCCO2,-17.8%,14.2%,15.9%,0.6%,2.91µM*,-3.8%
CCn1nc(C)c(Br)c1-c1nc(-c2cccc(C)c2)no1,?,0.3%,27.3%,2.51µM*,0.9%,.
O=C(O)C(=O)/C(=C\c1ccc(Cl)cc1)c1ccc2ccccc2n1,?,?,22.6%,6.4%,?,12.6µM*
O=C(Nc1ccon1)c1csc2c1CCCC2,?,8.1%,9.0%,8.4%,14.4%,-3.2%
COc1ccc(Nc2nc(N)nc(CSc3nccn3C)n2)cc1,21.3µM*,?,1.78µM*,1.41µM*,?,.
CC1CCN(c2nn3c(=O)c(C(=O)NCCc4ccccc4)cnc3s2)CC1,1.8%,.,.,.,.,.
Cc1cc(C)n(C(C)CC(=O)Nc2ccc(C)c(F)c2)n1 (stereo not given),-2.6%,.,.,.,.,.
O=C(CCCOc1ccc(Cl)cc1)Nc1cccc(C(=O)O)c1,16.9µM*,5.3%,2.8%,-0.6%,?,.
CN(C)S(=O)(=O)N1CCN(CC(O)COc2ccc3cc(Br)ccc3c2)CC1 (stereo not given),-3.8%,-4.3%,-4.6%,-1.6%,23.1µM*,-50.0%
c1ccc(-c2ccc(-n3ccnc3)cc2)cc1,23.9µM*,?,12.4%,25.2%,?,.
COc1ccc(CCC(=O)OCC(=O)Nc2sccc2C#N)cc1,.,-1.0%,.,.,?,.
O=C(CSc1nc2c([nH]c3ccccc32)c(=O)n1-c1cccc(Cl)c1)NCC1CCCO1 (stereo not given),-1.8%,.,.,.,.,.
Cc1nc2ccc(S(=O)(=O)NCC(=O)Nc3ccc(F)cc3)cc2s1,-1.0%,0.7%,-1.3%,-11.2%,9.3%,.
COc1ccc(C(=O)COC(=O)c2ccccc2O)c(OC)c1,6.01µM*,?,3.55µM*,?,?,.
CC(C)(C)c1ccc(-c2nnc(N)s2)cc1,1.9µM*,?,1.41µM*,1.41µM*,?,.
O=C(NCc1ccccc1CN1CCOCC1)c1ccc(-n2cccn2)cc1,.,-4.6%,.,.,-6.6%,.
CCC(C)NC(=O)c1ccccc1NC(=O)C1COc2ccccc2O1 (stereo not given),2.1%,-11.0%,11.1%,1.0%,?,.
Cc1cnc(C(=O)OCC(=O)c2ccccc2)cn1,?,3.4%,-0.8%,-2.0%,6.1%,.
C#CCN1C(=O)S/C(=C/c2cc(C)n(CC)c2C)C1=O,2.13µM*,?,1.58µM*,2.82µM*,?,.
COc1ccc(/C=C/C=C2\N=C(SC)SC2=O)cc1,5.36µM*,1.9%,17.9%,24.6%,?,.
COc1ccc(CN(C)Cc2cc(=O)oc3cc(C)c(C(C)C)cc23)cc1OC,0.2%,-4.3%,4.8%,-0.5%,18.3µM*,.
CN(C)CC[n+]1ccc(C(=O)c2ccccc2)cc1,-2.9%,-4.2%,0.1%,-3.2%,-23.2%,.
Cn1c(=O)c(NCCc2ccccc2)c2c3c(cccc31)C(=O)c1ccccc1-2,9.1%,-16.7%,-3.2%,0.1%,20.6µM*,-13.9%
CCc1ccccc1NC(=O)COc1cccc2ccc(C)nc12,1.3%,-7.5%,-0.8%,1.1%,?,-7.5%

# Screening data as filed in PubChem.
